Assay results published in PubChem BioAssay.
Calls of active or inactive are those of the source. Unless noted, the rule behind the calls is not given here.

Assays:
[1] = tested on: Wnt5a (protein binding on small-molecule microarray); experiment: small molecules binding Wnt5a protein – biophysical, small-molecule microarray, 635/667 nm fluorescence, primary screen (AID 1142); settings: 635 nm fluorescence, higher = more signal;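 note: fluorescence read at 667 nm with signal to noise per printed feature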
[2] = ATP-based viability of Huh7 replicon cells – cell-based, CellTiter-Glo luminescence, basal, 48 h, cytotoxicity control for HCV replication inhibitor project, primary screen (AID 1143); settings: higher = more signal, called active from +8 up or from −8 down;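 note: Huh7 hepatoma cells carrying a hepatitis C replication reporter with no stimulus; test concentration not given here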
[3] = Pseudomonas biofilm growth suppression – PAO1 strain, BacTiter-Glo luminescence, LB-PBS, primary screen (AID 1144); settings: P. aeruginosa PAO1 biofilm, 12 h, higher = more signal
[4] = basal CRE-LacZ reporter activity in PC12 – cell-based, unstimulated, primary screen (AID 1145); settings: no forskolin, luminescence, 4.5 h, higher = more signal, called active from +8 up or from −8 down
[5] = forskolin-driven CRE-LacZ activity in PC12 – cell-based, CRE-LacZ reporter, forskolin-stimulated, primary screen (AID 1146); settings: luminescence, 4.5 h, higher = more signal, called active from +8 up or from −8 down;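 note: PC12 cells with 6xCRE LacZ reporter stimulated by forskolin 10 µM; beta-galactosidase reporter signal reflecting CREB driven transcription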
[6] = target: Streptavidin (Streptomyces avidinii) (UniProt P22629); experiment: compounds binding control protein streptavidin – biophysical, small-molecule microarray, 635/667 nm fluorescence, artefact control for SMM compound annotation, primary screen (AID 1147); settings: higher = more signal;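 note: signal reflects streptavidin binding to arrayed compounds as a control protein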
Streptavidin (Streptomyces avidinii), sequence (P22629 whole entry, looked up): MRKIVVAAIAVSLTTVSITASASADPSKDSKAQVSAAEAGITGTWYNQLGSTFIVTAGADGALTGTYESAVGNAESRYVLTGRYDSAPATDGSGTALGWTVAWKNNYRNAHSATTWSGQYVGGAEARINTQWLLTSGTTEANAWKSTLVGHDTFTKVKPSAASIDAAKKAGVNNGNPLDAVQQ

[7] = probe aInhba binding on compound microarray – biochemical, small-molecule microarray, 635/667 nm fluorescence, primary screen (AID 1148); settings: higher = more signal;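 note: score merges 667nm spot fluorescence with signal-to-noise for antibody binding to printed compounds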
Torsin-1A (Homo sapiens) [8] = target: Torsin-1A (Homo sapiens) (UniProt O14656); experiment: TOR1A wild-type binding on microarray – cell lysate, small-molecule microarray, lysate, 635/667 nm, primary screen (AID 1149); settings: COS7 hTOR1A-WT lysate, 635 nm fluorescence, higher = more signal
Torsin-1A (Homo sapiens), sequence (O14656 whole entry, looked up): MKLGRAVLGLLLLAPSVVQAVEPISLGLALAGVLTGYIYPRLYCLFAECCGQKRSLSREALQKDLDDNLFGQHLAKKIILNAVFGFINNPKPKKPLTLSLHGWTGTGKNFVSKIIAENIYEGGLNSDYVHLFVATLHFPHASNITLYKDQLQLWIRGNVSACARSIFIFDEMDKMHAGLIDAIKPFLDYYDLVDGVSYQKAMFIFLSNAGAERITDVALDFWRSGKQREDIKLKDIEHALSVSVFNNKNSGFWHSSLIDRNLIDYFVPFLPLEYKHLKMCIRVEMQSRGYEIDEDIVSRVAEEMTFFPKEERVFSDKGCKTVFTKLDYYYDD

Torsin-1A (Homo sapiens) [9] = target: Torsin-1A (Homo sapiens) (UniProt O14656); experiment: torsin A mutant lysate binding on microarrays – cell lysate, small-molecule microarray, COS7 lysate, 635/667 nm fluorescence, primary screen (AID 1150); settings: COS7 hTOR1A mutant lysate, 635 nm fluorescence, higher = more signal;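 note: score pools 667 nm emission and signal to noise measuring lysate protein binding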
[10] = tested on: Sonic hedgehog protein (Shh); experiment: Sonic hedgehog microarray binding compounds – biochemical, small-molecule microarray, 635/667 nm fluorescence, primary screen (AID 1151); settings: 635 nm fluorescence, higher = more signal;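 note: Shh protein binding to compounds spotted on small-molecule microarray slides; score combines spot fluorescence intensity with signal-to-noise across triplicate slides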
[11] = optical density shifts of acrAB sulA E. coli – strain DRC41, OD650, 48 h, E. coli filamentation inducer project, primary screen (AID 1152); settings: higher = more signal, called active from +8 up or from −8 down;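 note: E. coli MC1000 strain DRC41 lacking acrAB efflux pump and sulA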
[12] = probe aLefty1 binding on compound microarray – biochemical, small-molecule microarray, 635/667 nm fluorescence, primary screen (AID 1153); settings: higher = more signal;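 note: score merges spot fluorescence with signal-to-noise ratio from the scanned slide images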
[13] = plasmodial surface anion channel blockers, osmotic lysis – cell-based, P. falciparum Indochina, OD700, 1 h, primary screen (AID 1154); settings: P. falciparum Indochina infected RBC osmotic lysis, higher = more signal, called active from +8 up or from −8 down
[14] = plasmodial surface anion channel blockers, osmotic lysis – cell-based, P. falciparum Indochina, OD700, 2 h, primary screen (AID 1155);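 note: lysis reports solute entry through the parasite surface anion channel PSAC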; settings: P. falciparum Indochina infected erythrocytes, higher = more signal, called active from +8 up or from −8 down
[15] = changes in parasitized red cell lysis, either direction – P. falciparum Indochina, OD700, 3 h, PSAC antagonist project, primary screen (AID 1156); settings: P. falciparum-infected erythrocytes, osmotic lysis, higher = more signal, called active from +8 up or from −8 down
[16] = plasmodial surface anion channel blockers, osmotic lysis – cell-based, P. falciparum Indochina, OD700, 18 h, primary screen (AID 1157); settings: P. falciparum Indochina infected erythrocytes, osmotic lysis OD700, 18 h; higher = more signal, called active from +8 up or from −8 down
[17] = S6 kinase pathway phospho-S6 level changes – cell-based, A549, cytoblot, luminescence, serum-stimulated, primary screen (AID 1158); settings: 5 h, higher = more signal;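 note: serum-stimulated A549 lung adenocarcinoma cells; signal is phosphorylated S6 detected by cytoblot immunostaining with HRP secondary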
[18] = target: NADPH oxidase 2 (Homo sapiens) (UniProt P04839); experiment: compounds shifting NOX2 Amplex Red fluorescence – cell-based, HEK293-NOX2, PMA-stimulated, NOX inhibitor project, primary screen (AID 1159); settings: 45 min, higher = more signal, called active from +8 up or from −8 down; note: test concentration not given here
NADPH oxidase 2 (Homo sapiens), sequence (P04839 whole entry, looked up): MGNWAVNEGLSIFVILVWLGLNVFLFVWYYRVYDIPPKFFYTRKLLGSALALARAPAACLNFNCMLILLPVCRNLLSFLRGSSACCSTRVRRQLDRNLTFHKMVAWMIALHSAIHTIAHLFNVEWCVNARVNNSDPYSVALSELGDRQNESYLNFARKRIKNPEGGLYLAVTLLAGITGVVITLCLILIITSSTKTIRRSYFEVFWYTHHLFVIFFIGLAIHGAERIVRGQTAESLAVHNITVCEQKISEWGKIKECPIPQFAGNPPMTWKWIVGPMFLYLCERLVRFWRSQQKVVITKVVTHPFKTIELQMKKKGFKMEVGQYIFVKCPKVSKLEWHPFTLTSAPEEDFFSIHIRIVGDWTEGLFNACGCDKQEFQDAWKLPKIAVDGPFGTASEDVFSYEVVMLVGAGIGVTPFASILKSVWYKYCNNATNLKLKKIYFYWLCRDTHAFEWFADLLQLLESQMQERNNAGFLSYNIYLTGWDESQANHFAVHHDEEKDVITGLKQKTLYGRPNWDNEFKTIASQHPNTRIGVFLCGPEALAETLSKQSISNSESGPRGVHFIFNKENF

[19] = target: NADPH oxidase 4 (Homo sapiens) (UniProt Q9NPH5); experiment: compounds shifting NOX4 Amplex Red fluorescence – cell-based, HEK293-NOX4, tetracycline-induced, NOX inhibitor project, primary screen (AID 1160); settings: HEK293-NOX4, Amplex Red H2O2 fluorescence, 45 min; higher = more signal, called active from +8 up or from −8 down
NADPH oxidase 4 (Homo sapiens), sequence (Q9NPH5 whole entry, looked up): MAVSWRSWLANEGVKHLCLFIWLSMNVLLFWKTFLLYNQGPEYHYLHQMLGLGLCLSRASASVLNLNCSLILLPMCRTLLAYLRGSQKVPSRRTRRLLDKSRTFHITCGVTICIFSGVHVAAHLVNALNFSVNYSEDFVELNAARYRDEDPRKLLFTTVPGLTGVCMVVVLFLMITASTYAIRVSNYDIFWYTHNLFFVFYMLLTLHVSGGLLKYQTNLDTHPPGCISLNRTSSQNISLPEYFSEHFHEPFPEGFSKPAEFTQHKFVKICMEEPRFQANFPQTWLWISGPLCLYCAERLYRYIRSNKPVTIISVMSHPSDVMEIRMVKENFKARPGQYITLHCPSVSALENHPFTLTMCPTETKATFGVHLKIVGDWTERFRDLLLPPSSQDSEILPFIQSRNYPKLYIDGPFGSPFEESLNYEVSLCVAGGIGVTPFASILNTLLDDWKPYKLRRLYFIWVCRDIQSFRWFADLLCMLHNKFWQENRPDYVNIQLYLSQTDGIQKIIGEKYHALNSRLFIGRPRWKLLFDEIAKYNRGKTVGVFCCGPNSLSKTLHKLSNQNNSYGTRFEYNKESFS

[20] = target: NADPH oxidase 5 (Homo sapiens) (UniProt Q96PH1); experiment: compounds shifting NOX5 Amplex Red fluorescence – cell-based, HEK293-NOX5, NOX inhibitor project, primary screen (AID 1161); settings: HEK293-NOX5, ionomycin, 45 min, higher = more signal
NADPH oxidase 5 (Homo sapiens), sequence (Q96PH1 whole entry, looked up): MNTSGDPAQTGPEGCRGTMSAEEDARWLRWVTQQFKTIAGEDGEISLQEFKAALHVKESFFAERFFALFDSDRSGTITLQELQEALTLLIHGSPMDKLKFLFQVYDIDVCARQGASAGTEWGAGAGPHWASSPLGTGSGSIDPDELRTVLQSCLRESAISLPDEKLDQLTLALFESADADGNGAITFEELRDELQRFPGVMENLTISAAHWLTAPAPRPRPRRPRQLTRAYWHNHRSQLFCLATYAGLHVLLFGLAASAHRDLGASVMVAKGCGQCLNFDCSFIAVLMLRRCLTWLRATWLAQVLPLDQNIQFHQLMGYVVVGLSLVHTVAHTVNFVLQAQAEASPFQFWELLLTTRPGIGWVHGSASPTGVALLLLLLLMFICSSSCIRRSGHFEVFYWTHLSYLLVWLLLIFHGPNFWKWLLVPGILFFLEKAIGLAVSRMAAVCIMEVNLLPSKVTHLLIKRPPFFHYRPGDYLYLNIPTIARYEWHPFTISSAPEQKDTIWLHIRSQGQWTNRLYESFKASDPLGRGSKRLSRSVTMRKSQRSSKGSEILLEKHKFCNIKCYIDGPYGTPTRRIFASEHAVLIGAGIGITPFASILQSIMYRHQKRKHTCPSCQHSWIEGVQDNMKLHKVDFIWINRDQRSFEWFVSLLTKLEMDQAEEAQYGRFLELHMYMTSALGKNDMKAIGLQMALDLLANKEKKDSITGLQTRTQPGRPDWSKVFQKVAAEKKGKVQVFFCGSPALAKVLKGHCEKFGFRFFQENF

Row | Compound | composite z-score [1] | z-score [2] | z-score [3] | z-score [4] | z-score [5] | composite z-score [6] | composite z-score [7] | composite z-score (Torsin-1A (Homo sapiens) [8]) | composite z-score (Torsin-1A (Homo sapiens) [9]) | composite z-score [10] | z-score [11] | composite z-score [12] | z-score [13] | z-score [14] | z-score [15] | z-score [16] | z-score [17] | z-score [18] | z-score [19] | z-score [20]
1 | O=C1OCCC=C[C@H]2OC34C=CCN(Cn5nnc6ccccc65)C(=O)[C@H]3N(CCCCCCO)C(=O)[C@@H]4C12 (stereo not given in full) | -0.512 | 0.523 (inactive) | 0.863 (inactive) | 0.191 (inactive) | 0.0417 (inactive) | -1.12 | -0.561 | -0.103 | -0.0648 | -0.643 | -0.051 (inactive) | -0.81 | 0.987 (inactive) | 1.02 (inactive) | 0.946 (inactive) | 0.748 (inactive) | 0.916 | 0.94 (inactive) | -0.201 (inactive) | 2.2
2 | O=C1O[C@H](c2ccccc2)[C@H](c2ccccc2)N2[C@H]1[C@@H](C(=O)N1CCN(c3ncccn3)CC1)[C@]1(C(=O)Nc3ccc(C#CC4(O)CCCCCC4)cc31)[C@H]2c1ccc(OCCO)cc1 | 1.4 | -0.69 (inactive) | -1.09 (inactive) | -0.698 (inactive) | -0.509 (inactive) | 2.76 | 1.05 | 0.801 | 1.74 | 2.02 | -0.735 (inactive) | 1.66 | 8.14 (active) | 2.41 (inactive) | 1.76 (inactive) | 1.33 (inactive) | -0.274 | 1.28 (inactive) | 1.11 (inactive) | 1.35
3 | NCCCCCNC(=O)[C@@H]1C[C@@H]2C(=O)NCC(=O)N2[C@@H]1c1cccc(OCCO)c1 | 0.468 | 0.267 (inactive) | 0.771 (inactive) | -0.667 (inactive) | -0.496 (inactive) | 0.519 | 0.188 | 0.666 | 0.59 | 1.29 | 1.81 (inactive) | 0.165 | 2.11 (inactive) | 0.282 (inactive) | -0.874 (inactive) | 0.154 (inactive) | 0.121 | 1.44 (inactive) | -0.373 (inactive) | 2.89
4 | CCCC[C@@H](O)C1=C(COc2ccccc2)C[C@H]2C(=O)N(C)C(=O)[C@H]2[C@H]1CO | -0.339 | -1.22 (inactive) | -1.24 (inactive) | 2.49 (inactive) | -0.94 (inactive) | -0.803 | -0.102 | -0.631 | 0.596 | 0.406 | 2.41 (inactive) | -0.274 | 4.68 (inactive) | -0.35 (inactive) | 0.241 (inactive) | -1.53 (inactive) | 1.56 | -0.69 (inactive) | 0.449 (inactive) | 0.187
